Data published in PubChem BioAssay (NCI).
The panel holds about 79,000 compounds, 15% with a hit somewhere; the sample as a whole holds those more often. Active and inactive are the calls of the source. Rule as the data show it: active = growth inhibition above about 70%; inactive = the rest.

Legend:
[1] = NCI Yeast Anticancer Drug Screen. Data for the rad52 strain (AID 147);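 also: 0% = growth of vehicle-treated control cultures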; conditions: S. cerevisiae rad52 mutant growth inhibition, stronger effect = higher value
Procedure, shortened: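 Compounds are applied to a genetically defined yeast strain lacking normal DNA damage repair, and inhibition of growth is expressed relative to cultures given vehicle only.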

[2] = NCI Yeast Anticancer Drug Screen. Data for the wt1 strain (AID 149);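 also: 0% = growth of vehicle-treated wt1 cultures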; conditions: S. cerevisiae wt1 strain (SPY 50644) growth inhibition, stronger effect = higher value
Procedure, shortened: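 wt1 strain grown with compound or vehicle; inhibition taken from the growth difference.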

[3] = NCI Yeast Anticancer Drug Screen. Data for the rad50EPP+ strain (AID 151);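 also: 0% = growth of vehicle-treated control cultures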; conditions: S. cerevisiae rad50 mutant strain, stronger effect = higher value
Procedure, shortened: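 Compounds were applied to the rad50EPP+ yeast strain, which bears a defined DNA repair alteration, and growth inhibition was determined relative to vehicle-treated cultures.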

[4] = NCI Yeast Anticancer Drug Screen. Data for the rad50 strain (AID 155);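 also: 0% = growth of vehicle-only cultures of the same strain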; conditions: S. cerevisiae rad50 strain growth inhibition, stronger effect = higher value
Procedure, shortened: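 DNA repair mutant yeast, compound exposure, growth read-out; inhibition is taken relative to vehicle.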

[5] = NCI Yeast Anticancer Drug Screen. Data for the rad14 strain (AID 159);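 also: 0% = growth of vehicle-treated control cultures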; conditions: S. cerevisiae rad14 strain growth inhibition, stronger effect = higher value
Procedure, shortened: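 DNA repair-defective yeast, compound-exposed; % growth inhibition derived by comparison with vehicle-treated controls.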

[6] = NCI Yeast Anticancer Drug Screen. Data for the sgs1 mgt1 strain (AID 161);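 also: 0% = growth of cultures given vehicle only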; conditions: S. cerevisiae sgs1 mgt1 strain, stronger effect = higher value
Procedure, shortened: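 Inhibition of yeast growth, normalised to vehicle-treated controls, is reported for a strain bearing genetic alterations in DNA damage repair.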

[7] = NCI Yeast Anticancer Drug Screen. Data for the CLN2oe strain (AID 163);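 also: 0% = growth of vehicle-only control cultures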; conditions: S. cerevisiae CLN2oe strain, stronger effect = higher value
Procedure, shortened: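 Growth of a genetically modified yeast strain is measured after compound exposure and compared with cultures given vehicle alone.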

[8] = NCI Yeast Anticancer Drug Screen. Data for the cln2 rad14 strain (AID 165);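 also: 0% = growth equal to vehicle treated cultures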; conditions: S. cerevisiae cln2 rad14 strain, stronger effect = higher value
Procedure, shortened: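 Compounds are applied to the cln2 rad14 yeast strain, and growth is then compared with that of vehicle-treated cultures to give inhibition.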

[9] = NCI Yeast Anticancer Drug Screen. Data for the bub3 strain (AID 167); conditions: S. cerevisiae bub3 mutant strain, stronger effect = higher value
Procedure, shortened: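 In this screen, a yeast mutant lacking normal mitotic checkpoint function is challenged with compound. Relative growth versus vehicle gives the inhibition value.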

[10] = NCI Yeast Anticancer Drug Screen. Data for the wt2 strain (AID 169);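 also: 0% = growth of vehicle-treated yeast cultures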; conditions: S. cerevisiae wt2 strain growth inhibition, stronger effect = higher value
Procedure, shortened: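 This strain belongs to a panel of yeast strains with defined genetic alterations in DNA damage repair or cell cycle control. Compounds are applied, and growth inhibition is measured against vehicle-treated cultures.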

[11] = NCI Yeast Anticancer Drug Screen. Data for the sgs1 strain (AID 173);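 also: 0% = growth of vehicle-only control cultures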; conditions: S. cerevisiae sgs1 mutant, stronger effect = higher value
Procedure, shortened: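 Growth of a yeast strain bearing a defined genetic alteration is measured after compound treatment. Inhibition is expressed relative to vehicle-only controls.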

[12] = NCI Yeast Anticancer Drug Screen. Data for the mlh1 rad18 strain (AID 175); conditions: S. cerevisiae mlh1 rad18 strain growth inhibition, stronger effect = higher value
Procedure, shortened: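 Read-out is yeast growth inhibition, calculated against vehicle-only controls. The compound was applied to a strain engineered with DNA damage repair alterations.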

[13] = NCI Yeast Anticancer Drug Screen. Data for the mec2-1 strain (AID 157); conditions: S. cerevisiae mec2-1 strain, stronger effect = higher value
Procedure, shortened: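 Strain: mec2-1 (DNA repair/cell cycle alteration). Compound exposure, then growth measured; inhibition expressed relative to vehicle.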

[14] = NCI Yeast Anticancer Drug Screen. Data for the mlh1 strain (AID 171);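 also: 0% = growth of vehicle-treated control cultures of the same strain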; conditions: S. cerevisiae mlh1 strain growth inhibition, stronger effect = higher value
Procedure, shortened: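 Growth of the mutant yeast strain after compound exposure, expressed as inhibition relative to vehicle-only controls.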

[15] = NCI Yeast Anticancer Drug Screen. Data for the rad18 strain (AID 177); conditions: S. cerevisiae rad18 mutant growth inhibition, stronger effect = higher value
Procedure, shortened: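 Growth of the mutant yeast strain after compound exposure, normalised to vehicle-only cultures.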

[16] = NCI Yeast Anticancer Drug Screen. Data for the mgt1 strain (AID 153); conditions: S. cerevisiae mgt1 mutant growth inhibition, stronger effect = higher value
Procedure, shortened: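 Strain: mgt1 yeast, one of a set carrying defined DNA damage repair or cell cycle control alterations. Compound-treated growth compared with vehicle.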

[17] = at 5.0 µM (retest, dose inferred, filed as 0.5)
[18] = at 50.0 µM (retest, dose inferred, filed as 5.0)

Measured: growth inhibition

CCCc1[nH]nc(C(N)=O)c1N=NN(C)C
inactive: [1]; at 1.2 µM 2% | [1]; at 3.7 µM 12% | [1]; at 11.0 µM 37% | [2]; at 1.2 µM -6% | [2]; at 3.7 µM -4% | [2]; at 11.0 µM -7% | [2]; at 33.0 µM -4% | [2]; at 100.0 µM 5% | [3]; at 1.2 µM 2% | [3]; at 3.7 µM 16% | [3]; at 11.0 µM 43% | [4]; at 1.2 µM 3% | [4]; at 3.7 µM 4% | [4]; [17] -108% | [4]; at 11.0 µM 31% | [5]; at 1.2 µM 0% | [5]; at 3.7 µM -1% | [5]; at 11.0 µM 5% | [5]; at 33.0 µM 11% | [5]; at 100.0 µM 30% | [6]; [17] -55% | [6]; [18] 18% | [6]; at 50.0 µM 44.1% | [7]; at 1.2 µM -3% | [7]; at 3.7 µM -3% | [7]; at 11.0 µM 2% | [7]; at 33.0 µM -3% | [7]; at 100.0 µM 5% | [8]; [17] -59% | [8]; [18] -48% | [8]; at 50.0 µM 13.4% | [9]; at 1.2 µM -13% | [9]; at 3.7 µM -9% | [9]; [17] -60% | [9]; at 11.0 µM -5% | [9]; at 33.0 µM -6% | [9]; [18] -73% | [9]; at 50.0 µM -0.25% | [9]; at 100.0 µM 4% | [10]; at 1.2 µM -1% | [10]; at 3.7 µM 0% | [10]; at 11.0 µM -1% | [10]; at 33.0 µM 3% | [10]; at 100.0 µM 10% | [11]; at 1.2 µM 0% | [11]; at 3.7 µM -3% | [11]; at 11.0 µM 24% | [11]; at 33.0 µM 56% | [12]; [17] -120% | [12]; [18] 13%
active: [1]; at 33.0 µM 90% | [1]; at 100.0 µM 96% | [3]; at 33.0 µM 82% | [3]; at 100.0 µM 95% | [4]; at 33.0 µM 83% | [4]; [18] 81% | [4]; at 50.0 µM 94.8% | [4]; at 100.0 µM 94% | [11]; at 100.0 µM 85% | [12]; at 50.0 µM 73.5%

CCC(c1ccc(O)cc1)C(CC)c1ccc(OCCN)cc1 (configuration not stated)
inactive: [2]; at 1.2 µM -4% | [2]; at 3.7 µM -4% | [2]; at 11.0 µM -8% | [2]; at 33.0 µM -8% | [2]; at 100.0 µM 27% | [3]; at 1.2 µM -3% | [3]; at 3.7 µM 1% | [3]; at 11.0 µM 12% | [3]; at 33.0 µM 1% | [3]; at 100.0 µM 10% | [4]; at 1.2 µM 0% | [4]; at 3.7 µM -1% | [4]; [17] 18% | [4]; at 11.0 µM 3% | [4]; at 33.0 µM 27% | [4]; [18] 69% | [4]; at 50.0 µM 27.9% | [13]; at 1.2 µM -3% | [13]; at 3.7 µM -3% | [13]; [17] -4% | [13]; at 11.0 µM -7% | [13]; at 33.0 µM -4% | [13]; [18] 8% | [13]; at 50.0 µM 6.25% | [13]; at 100.0 µM 64% | [5]; at 1.2 µM -3% | [5]; at 3.7 µM 1% | [5]; at 11.0 µM 3% | [5]; at 33.0 µM 17% | [6]; [17] 0% | [6]; at 50.0 µM 60.1% | [7]; at 1.2 µM -1% | [7]; at 3.7 µM -4% | [7]; at 11.0 µM 5% | [7]; at 33.0 µM 19% | [8]; [17] -2% | [8]; [18] 25% | [8]; at 50.0 µM -1.25% | [10]; at 1.2 µM -2% | [10]; at 3.7 µM -9% | [10]; at 11.0 µM 6% | [10]; at 33.0 µM 8% | [14]; at 1.2 µM -3% | [14]; at 3.7 µM -4% | [14]; at 11.0 µM -5% | [14]; at 33.0 µM 12% | [11]; at 1.2 µM -23% | [11]; at 3.7 µM -46% | [11]; at 11.0 µM -18% | [11]; at 33.0 µM 15% | [12]; [17] 12% | [12]; at 50.0 µM 14.6% | [15]; at 1.2 µM -7% | [15]; at 3.7 µM -6% | [15]; at 11.0 µM -6% | [15]; at 33.0 µM 0%
active: [4]; at 100.0 µM 88% | [5]; at 100.0 µM 98% | [6]; [18] 76% | [7]; at 100.0 µM 83% | [10]; at 100.0 µM 92% | [14]; at 100.0 µM 91% | [11]; at 100.0 µM 94% | [12]; [18] 87% | [15]; at 100.0 µM 91%

CC[C@@]1(OC(=O)CCC(=O)O)C(=O)OCc2c1cc1n(c2=O)Cc2cc3ccccc3nc2-1
inactive: [3]; at 1.2 µM 14% | [3]; at 3.7 µM 47% | [16]; at 1.2 µM -6% | [16]; at 3.7 µM -2% | [16]; at 11.0 µM 9% | [16]; at 33.0 µM 59% | [13]; at 1.2 µM 6% | [13]; at 3.7 µM 6% | [13]; [17] 11% | [13]; at 11.0 µM 66% | [5]; at 1.2 µM 14% | [5]; at 3.7 µM -2% | [5]; at 11.0 µM 31% | [5]; at 33.0 µM 69% | [6]; [17] 30% | [7]; at 1.2 µM 10% | [7]; at 3.7 µM 21% | [7]; at 11.0 µM 33% | [8]; [17] 5% | [8]; at 50.0 µM 37.5% | [9]; at 1.2 µM -15% | [9]; at 3.7 µM -11% | [9]; [17] 16% | [9]; at 11.0 µM 4% | [9]; at 33.0 µM 62% | [9]; at 50.0 µM 64.2% | [10]; at 1.2 µM -13% | [10]; at 3.7 µM -19% | [10]; at 11.0 µM -7% | [10]; at 33.0 µM 69% | [14]; at 1.2 µM -9% | [14]; at 3.7 µM -7% | [14]; at 11.0 µM 2% | [11]; at 1.2 µM 18% | [11]; at 3.7 µM 21% | [11]; at 11.0 µM 31% | [12]; [17] 16% | [15]; at 1.2 µM 6% | [15]; at 3.7 µM 10% | [15]; at 11.0 µM 27% | [15]; at 33.0 µM 68%
active: [3]; at 11.0 µM 79% | [3]; at 33.0 µM 85% | [3]; at 100.0 µM 89% | [16]; at 100.0 µM 89% | [4]; at 1.2 µM 79% | [4]; at 3.7 µM 86% | [4]; [17] 85% | [4]; at 11.0 µM 91% | [4]; at 33.0 µM 94% | [4]; [18] 94% | [4]; at 50.0 µM 80.7% | [4]; at 100.0 µM 94% | [13]; at 33.0 µM 89% | [13]; [18] 94% | [13]; at 50.0 µM 85.9% | [13]; at 100.0 µM 94% | [5]; at 100.0 µM 89% | [6]; [18] 91% | [6]; at 50.0 µM 76.3% | [7]; at 33.0 µM 73% | [7]; at 100.0 µM 87% | [8]; [18] 72% | [9]; [18] 89% | [9]; at 100.0 µM 86% | [10]; at 100.0 µM 87% | [14]; at 33.0 µM 70% | [14]; at 100.0 µM 83% | [11]; at 33.0 µM 80% | [11]; at 100.0 µM 88% | [12]; [18] 85% | [15]; at 100.0 µM 81%
